Screens: PubChem, National Center for Advancing Translational Sciences (NCATS)
TDP1 cell noCPT – qHTS for Inhibitors of human tyrosyl-DNA phosphodiesterase 1 (TDP1): qHTS in cells in absence of CPT; Potency, µM (highest dose often 46.2 µM), for the others: at the top dose activity change, negative = growth inhibition, actives largely listed as inhibitors; AID 686978, 2013; DT40 Tdp1-/- hTDP1 cells, no CPT, ATP luminescence, 48 h; 15% of 420,000 active; also: % is scaled to controls: 0 for no effect and ±100 for the full control effect; nearly all actives have a fitted effect of over 55% in size
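Chicken DT40 Tdp1-/- cells complemented with human TDP1, screened without camptothecin (DMSO vehicle only), 400 cells/well. Compounds pin-transferred, cells incubated at 37 °C for at least 48 hr. Growth read as ATP-dependent luminescence (CellTiter-Glo, 30 min at RT).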
HT1080 IDH1KD tx – toxicity to HT-1080 IDH1 knockdown cells (counter line) | 2% of 360,000 active | Potency, µM (doses to about 46.1 µM), inactives show top-dose activity, negative = toxicity, usual class: cytotoxic | AID 686971 | HT-1080 IDH1 knockdown viability, ATP luminescence, 48 h;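 also: 0% = DMSO wells and -100% = cell-free medium wells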
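Cytotoxicity counter-line: IDH1KD HT-1080, 48 h, CellTiter-Glo. Curves classed by r2, magnitude and activity.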
TGFb SMAD3 inh – TGF-b pathway inhibition; HepG2 CAGA-GFP TGF-b/SMAD3 reporter, GFP fluorescence, 18 h; TGF-beta stimulated, 500 pg/mL final; Potency, µM (series often up to 46.1 µM), without a hit: at the top dose activity, negative = inhibition, hits mostly inhibitors; 1.2% of 410,000 active; AID 588855; also: % is scaled to controls: 0 for no effect and ±100 for the full control effect; nearly all actives have a fitted effect of over 65% in size
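Per well, imaged GFP fluorescence of HEPG2 CAGA-GFP cells gives the signal; cells get compound, then TGF-beta (500 pg/mL final), 18 h at 37 degrees C; %Activity versus -TGF-beta and +DMSO controls.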
HepG2 viability – counter-screen for TGF-b inhibitors: cytotoxicity in HepG2 cells. HepG2 CAGA-GFP viability, ATP luminescence, 18 h. Potency, µM (highest dose often 46.1 µM), without a hit: at the top dose activity change, negative = cytotoxicity, most hits filed as cytotoxic. 0.76% of 410,000 active
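HepG2 CAGA-GFP cells (1000/well, DMEM with 1% FBS) received compound, then TGF-beta at 500 pg/mL final, and were incubated 18 hours at 37 degrees C. Viability was read by CellTiter-Glo luminescence. Media-only wells were set as complete cell-killing and DMSO as no toxicity.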
HT1080NT lethal – kills 2HG-producing HT-1080-NT fibrosarcoma cells; HT-1080-NT fibrosarcoma viability, CellTiter-Glo ATP luminescence, 48 h; Potency, µM (series often up to 46.1 µM), for inactives: at the highest dose activity, negative = less viability, hits mostly cytotoxic; 1.6% of 360,000 active;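 also: NT is the 2HG producing partner of a matched IDH1 knockdown line; 0% = DMSO-treated cells and -100% = media-only wells without cells; nearly all actives have a fitted effect of over 55% in size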
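Viability of the 2HG-overproducing fibrosarcoma line after 48 hours of compound exposure at 37 degrees C was determined by luminescence with CellTiter-Glo, and concentration-effect curves were then fitted and categorized.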
DT40 TDP1 CPT – DT40-hTDP1 cell growth loss with CPT. chicken DT40 Tdp1-/-;hTDP1 cells + 20 nM CPT, ATP luminescence, 48 h. Potency, µM (series often up to 46.2 µM), inactives show at the top dose activity change, negative = growth inhibition, most hits filed as inhibitors. 12% of 420,000 active. AID 686979; also: % is scaled to controls: 0 for no effect and ±100 for the full control effect; nearly all actives have a fitted effect of over 55% in size
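Chicken DT40 Tdp1-/- cells stably complemented with human TDP1 were seeded at 400 cells/well in medium containing 20 nM camptothecin, exposed to pin-transferred compounds, and grown at 37 °C for at least 48 hr. Viability was read as ATP luminescence.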
Numbers without * were called inactive; ? = inconclusive; · = not tested or not shown; [ ] = another dose, or the depositor's remark. The list is not random: actives were taken first. Their share in the collection is about 17%. Calls follow the shape of the dose curve; as a rule, active = well fitted curve in the direction sought with a large enough effect; inconclusive = small, poorly fitted or top-dose-only effect, or another doubt; inactive = no such curve, though single readings can be large; an effect the other way counts as inactive or inconclusive. Potency is read from the fitted curve at half-maximal effect.

SMILES	TDP1 cell noCPT	HT1080 IDH1KD tx	TGFb SMAD3 inh	HepG2 viability	HT1080NT lethal	DT40 TDP1 CPT
COc1cc(NC(=O)c2cc(C)no2)c(OC)cc1Cl	1%	0%	11%	1%	-1%	3%
CCCC(NC(=O)C(C)Sc1nnnn1C1CC1)c1ccccc1 (centres undefined)	-27%	-2%	10%	-2%	0%	-6%
CCC1=NN(C(=O)c2cccc([N+](=O)[O-])c2)C(O)(c2ccc(C)cc2)C1 (centres undefined)	?	-16%	?	-74%	?	?
COc1ccccc1NC(C)C(=O)c1c(C)[nH]c2ccccc12 (centres undefined)	?	·	-21%	-10%	·	-30%
O=C(O)c1ccc(N=NN2CCCCCC2)cc1	-19%	11%	-1%	1%	-1%	-11%
O=C(N/N=C/c1ccc(OC(=O)c2ccccc2)cc1)c1cccnc1	-28%	?	5%	29%	-24%	-14%
COc1cc(C2Nc3ccc4ncccc4c3C3=C2C(=O)CCC3)cc(OC)c1OC (centres undefined)	?	-16%	-19%	-16%	-9%	?
Cc1cc(C(=O)N/N=C/c2ccc3c(c2)OCO3)c2ccccc2n1	2.1µM*	4.1µM*	-12%	-2%	?	2.3µM*
Cc1ccc(-c2nc(S(=O)(=O)c3ccc(C)cc3)c(N3CCN(c4ccccc4)CC3)o2)cc1	?	·	3%	-31%	·	-13%
Cc1cc(C)n(C(C)CC(=O)Nc2ccc(-c3ccno3)cc2)n1 (centres undefined)	2%	11%	10%	-64%	-1%	-23%
Cc1cc(C(=O)OCC(=O)c2cccs2)ccc1[N+](=O)[O-]	-14%	9%	5%	11%	8%	-17%
COc1cc(C2CC(=O)C3=C(C2)Nc2ncnn2C3c2cccs2)cc(OC)c1OC (centres undefined)	0%	-15%	16%	-26%	?	-1%
Cc1ccn2c(C(=O)c3ccc(Cl)cc3)cnc2c1	-26%	-3%	-6%	-4%	-4%	?
O=C(Nc1ccc2c(c1)OCO2)c1cc(-c2ccc(O)cc2)on1	-24%	2.1µM*	1%	-21%	2.1µM*	-24%
CCOc1ccc2[nH]c(=O)c(CN(CCO)C(=O)c3ccc(Br)cc3)cc2c1	-27%	-14%	-10%	-15%	-24%	?
CC1CCc2nc(NC(=O)Cc3cccs3)sc2C1 (centres undefined)	?	5%[9.24 µM]	2%	-2%	-4%	-11%
CCOc1ccccc1Nc1cc2n(c(=O)n1)CCc1cc(OC)c(OC)cc1-2	15µM*	-12%	14%	-18%	-13%	?
CC[C@@]1(C(=O)OC)N[C@H](CN(C)S(=O)(=O)c2ccc(C(F)(F)F)cc2)[C@@H]2C(=O)N(C)C(=O)[C@@H]21	-13%	7%	16%	9%	8%	-2%
Cc1cccc(C)c1NC(=O)CN(c1c(C)cccc1C)S(C)(=O)=O	14%	2%	-5%	-3%	-2%	21%
COC(=O)c1c(NC(=O)COC(=O)c2ccc(O)cc2)sc2c1CCCCC2	29µM*	-6%	3%	-4%	2%	?
O=S(=O)(N(Cc1ccccc1)[C@@H](CO)Cc1ccccc1)N(Cc1ccccc1)[C@@H](CO)Cc1ccccc1	5.6µM*	-5%	?	2%	-24%	?
Cc1noc(C)c1C(=O)OCC(=O)NCc1ccccc1	-22%	2%	21%	8%	9%	8%
CCCSc1ncc(Cl)c(C(=O)Nc2ccc(S(=O)(=O)N3CCC(C)CC3)cc2)n1	15µM*	·	·	-14%	·	?
N#Cc1c(N)nc2c(c1-c1ccc(F)cc1)c(=O)nc1sccn12	2.6µM*	0%	8%	-4%	-17%	6%
CN(C(=O)c1cccc(S(=O)(=O)N2CCOCC2)c1)c1c(N)n(Cc2ccccc2)c(=O)[nH]c1=O	12%	-2%	4%	2%	-2%[9.24 µM]	-1%
SMILES	TDP1 cell noCPT	HT1080 IDH1KD tx	TGFb SMAD3 inh	HepG2 viability	HT1080NT lethal	DT40 TDP1 CPT
CN1CCN(C2(CNC(=O)c3ccc([N+](=O)[O-])cc3)CCCCC2)CC1	-1%	·	-17%	-6%	·	-7%
COC(=O)[C@H]1C[C@@]2(O)CN(S(=O)(=O)c3ccc(C)cc3)C[C@@]2(OC(=O)NC2CCCC2)C[C@H]1C(=O)OC	-10%	11%	-2%	-3%	9%	-14%
COc1ccc2[nH]c3c(c2c1)CCN1C(=O)C(CC(=O)NC/C=C(\C)CCC=C(C)C)C[C@H](C(=O)N(C(C)C)C(C)C)[C@@]31C (some centres undefined)	18µM*	?	16µM*	-103%	?	?
CCn1c(C(=O)N2CCCC(C(=O)N3CCN(c4ccccc4)CC3)C2)cc2sccc21 (centres undefined)	23µM*	·	46%	-25%	·	?
COc1ccc(CN2CCN(C(c3ccc(F)cc3)c3ccc(F)cc3)CC2)c(OC)c1OC	2.9µM*	?	?	-28%	?	2.6µM*
O=C(Nc1nnc(C(F)(F)F)s1)c1ccc(Br)s1	15µM*	?	?	6%	?	13µM*
COC(=O)c1c(C)n(-c2ccccc2)c2ccc(O)cc12	?	?	-23%	-6%	11µM*	?
CCOC(=O)Cn1c(CN2CCN(C(c3ccccc3)c3ccccc3)CC2)nc2c1c(=O)n(C)c(=O)n2C	23µM*	-13%	-13%	-13%	0%	?
CCCC1=Nc2cc(C(=O)NCCCOC(C)C)ccc2Sc2ccccc21	4.1µM*	18µM*	-29%	5%	12µM*	4.6µM*
O=C(CSc1ncnc2sc3c(c12)CCCC3)c1ccco1	?	-13%	0%	-31%	-9%	?
COc1ccc(-n2c(Cc3cc(=O)[nH]c(=O)[nH]3)nnc2SCc2ccccc2)cc1	2%	-1%	3%	-2%	4%	-1%
Cn1ncc(Br)c1C(=O)NC12CC3CC(CC(C3)C1)C2	?	-11%	22%	-6%	-13%	-19%
O=C(OCc1cc(=O)n2nc(C3CC3)sc2n1)c1cccc(NC(=O)c2ccccc2Cl)c1	21µM*	·	1%	3%	·	21µM*
CCOc1ccc(C(C)(C)C)cc1S(=O)(=O)Nc1ccncc1	10%	0%	-11%	-20%	4%	4%
Cc1c(Cl)cccc1NC(=S)NC(=O)c1ccccc1	?	5%	-14%	-19%	2%	-15%
CCCCN(CC)c1nc(-c2ccncc2)nc2ccccc12	?	?	?	-112%	?	16µM*
COCCNC(=O)C1(C)CCCN(CCOc2ccc(Cl)cc2)C1 (centres undefined)	15µM*	11%	-4%	-12%	18%	?
COc1ccc(C2N=C(Nc3nc4ccccc4o3)NC3=C2C(=O)CC(C)(C)C3)cc1 (centres undefined)	6.3µM*	·	18%	10%	·	6.3µM*
